Screens from PubChem BioAssay.
G9a block = blocks human histone lysine methyltransferase G9a; G9a H3K9 monomethylation, AlphaScreen, 2 h; hit rate 8.8% among 350,000; AID 504332; Potency, µM (doses to about 102 µM), inactives show at the highest dose activity, negative = inhibition, actives largely listed as inhibitors; Q96KQ7; further: on the % scale 0 is the no-effect control and ±100 the full control effect; nearly all actives have a fitted effect of over 75% in size
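Quantitative HTS format: methyltransferase activity on a biotin-tagged H3K9 peptide is measured by AlphaScreen, using a rabbit anti-monomethyl-H3K9 antibody with streptavidin donor and anti-IgG acceptor beads. Final levels are 20 nM enzyme, 500 nM peptide, 20 uM SAM; 2 h RT.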
HP1b chromo inh = inhibitors of HP1-beta chromodomain binding to methylated histone tails | hit rate 0.56% among 390,000 | Potency, µM (top dose mostly 114 µM), inactives show at the top dose activity change, negative = inhibition, hits mostly inhibitors | P83916 | AlphaScreen HP1-beta / biotin-H3K9me3 peptide binding | AID 540317; further: nearly all actives have a fitted effect of over 70% in size
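HP1-beta protein (50 nM final) preincubated 30 min at room temperature with biotinylated H3(1-18)K9me3 peptide (50 nM) in PBS pH 7.4, 0.01% Tween-20, then compound added for 30 min. AlphaScreen streptavidin donor/nickel chelate acceptor beads (10 ug/mL final), 30 min dark, luminescence read.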
JMJD2A Tudor = blocks the human JMJD2A Tudor domain; O75164; AlphaScreen JMJD2A-Tudor / H3K4me3 peptide binding; Potency, µM (doses to about 114 µM), for the others: top-dose activity change, negative = inhibition, actives largely listed as inhibitors; hit rate 4.4% among 390,000; AID 504339; further: on the % scale 0 is the no-effect control and ±100 the full control effect; nearly all actives have a fitted effect of over 50% in size
Target sequence (O75164 whole entry, looked up, the tested form may be a part): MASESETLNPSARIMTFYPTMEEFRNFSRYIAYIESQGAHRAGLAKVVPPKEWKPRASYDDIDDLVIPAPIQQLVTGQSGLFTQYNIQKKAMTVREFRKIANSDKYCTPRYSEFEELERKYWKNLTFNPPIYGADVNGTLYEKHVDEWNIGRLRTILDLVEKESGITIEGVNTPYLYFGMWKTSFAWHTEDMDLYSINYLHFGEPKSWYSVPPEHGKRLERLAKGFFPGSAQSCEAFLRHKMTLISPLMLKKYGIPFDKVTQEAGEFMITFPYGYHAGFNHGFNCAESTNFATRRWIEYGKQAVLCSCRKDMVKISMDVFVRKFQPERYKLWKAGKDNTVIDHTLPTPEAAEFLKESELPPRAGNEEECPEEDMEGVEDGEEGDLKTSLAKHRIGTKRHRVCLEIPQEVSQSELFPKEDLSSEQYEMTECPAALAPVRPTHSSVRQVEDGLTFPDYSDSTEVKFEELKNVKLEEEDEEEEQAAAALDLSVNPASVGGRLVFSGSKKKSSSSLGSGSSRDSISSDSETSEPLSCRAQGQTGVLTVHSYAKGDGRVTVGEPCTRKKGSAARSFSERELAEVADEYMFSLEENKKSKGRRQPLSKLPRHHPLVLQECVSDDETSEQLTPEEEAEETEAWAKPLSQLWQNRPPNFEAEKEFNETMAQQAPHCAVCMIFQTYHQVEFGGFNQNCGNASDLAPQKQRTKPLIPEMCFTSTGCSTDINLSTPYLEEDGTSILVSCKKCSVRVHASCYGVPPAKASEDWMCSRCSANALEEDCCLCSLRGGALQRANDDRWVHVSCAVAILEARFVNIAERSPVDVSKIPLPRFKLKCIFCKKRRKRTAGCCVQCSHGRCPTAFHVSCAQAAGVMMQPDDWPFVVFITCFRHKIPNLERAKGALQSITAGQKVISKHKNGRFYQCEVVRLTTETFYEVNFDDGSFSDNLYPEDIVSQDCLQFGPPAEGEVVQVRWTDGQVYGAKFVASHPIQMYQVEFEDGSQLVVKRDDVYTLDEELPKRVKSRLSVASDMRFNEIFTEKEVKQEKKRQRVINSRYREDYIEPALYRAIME
Sfp inh = blocks B. subtilis Sfp PPTase activity. Q9F4F7. Biochemical Sfp PPTase activity, qHTS. Potency, µM, for the others: largest response in the series, negative = inhibition, actives largely listed as inhibitors. hit rate 3.5% among 310,000. AID 1490;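 further: the enzyme is Sfp with the accession as filed and its product quenches rhodamine fluorescence; 0% = enzyme reaction without inhibitor and -100% = no enzyme wells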
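Reaction rates are the 30-min fluorescence difference (ex 525, em 598 nm) in wells containing 15 nM Sfp, 5 uM rhodamine-CoA and 12.5 uM BHQ-2-YbbR at pH 7.6 with 10 mM MgCl2.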
L3MBTL1 inh = inhibitors of human L3MBTL1 | Potency, µM (doses to about 57.1 µM), without a hit: at the top dose activity, negative = inhibition, actives largely listed as inhibitors | hit rate 0.66% among 230,000 | AlphaScreen L3MBTL1–H3K9me1 peptide binding | AID 485360; further: on the % scale 0 is the no-effect control and ±100 the full control effect; nearly all actives have a fitted effect of over 60% in size
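L3MBTL1 50 nM + b-AHA-H3(1-15)K9me1 75 nM, 30 min RT; compound added, 30 min RT; streptavidin donor/Ni-chelate acceptor beads 10 ug/mL each final, 30 min RT dark; AlphaScreen read.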
BAZ2B inh = BAZ2B (human) inhibition | Q9UIF8 | AlphaScreen BAZ2B-H3K14Ac peptide displacement | Potency, µM (doses to about 114 µM), without a hit: at the highest dose activity change, negative = inhibition, hits mostly inhibitors | hit rate 4.4% among 360,000 | AID 504333; further: on the % scale 0 is the no-effect control and ±100 the full control effect; nearly all actives have a fitted effect of over 60% in size
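Protein-peptide AlphaScreen: BAZ2B 50 nM, b-H3K14Ac 50 nM, 1x PBS pH 7.4 + 0.01% Tween-20. Preincubation 30 min RT; cpd 30 min RT (top 110 uM); beads 20 min RT, light-protected.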
* marks the source's active call; other numbers are inactive results; [ ] = another dose, or the depositor's remark. In the library only some 12% were active in any assay of this set; here they are far more common. The call rests on the fitted dose curve; in most records, active means well fitted curve in the direction sought with a large enough effect; inconclusive means small, poorly fitted or top-dose-only effect, or another doubt; inactive means no such curve, though single readings can be large; an effect the other way counts as inactive or inconclusive. Potency means the concentration at half of the fitted maximal effect.

Results for CCOc1ccc(OCC)c(NC(=O)CN2CCN(CC(=O)NC(C)C)CC2)c1 ?
HP1b chromo inh: inconclusive; JMJD2A Tudor: 28.2µM*; Sfp inh: inconclusive; L3MBTL1 inh: 65.1%; BAZ2B inh: inconclusive

What do the screens show for `O=C(CSc1nnc(CNc2cccc(C(F)(F)F)c2)n1Cc1ccco1)NCc1ccco1`?
G9a block: -4.6%[59 µM]; HP1b chromo inh: -11.4%; JMJD2A Tudor: -14.5%[11.4 µM]; Sfp inh: -9.5%; L3MBTL1 inh: 10.2%; BAZ2B inh: 0.6%

Results for Cc1ccc(C(=O)N/C(=C\c2sccc2C)C(=O)NCc2ccco2)cc1 ?
G9a block: -4.8%[59 µM]; HP1b chromo inh: 12.7%; JMJD2A Tudor: -15.9%; Sfp inh: -4.6%; L3MBTL1 inh: -2.8%; BAZ2B inh: 7.5%

How did CC(C)Oc1ccc(Cn2c(-c3ccco3)n[nH]c2=S)cc1 do in these assays?
G9a block: 0.708µM*; HP1b chromo inh: -10.4%; JMJD2A Tudor: 39.8µM*; Sfp inh: inconclusive; L3MBTL1 inh: -0.9%; BAZ2B inh: -35.4%

Results for Cc1nc2cc(NCc3nc4ccccc4n3Cc3ccccc3)ccc2n1C ?
G9a block: -29.9%[12.7 µM]; HP1b chromo inh: inconclusive; JMJD2A Tudor: inconclusive; Sfp inh: inconclusive; L3MBTL1 inh: inconclusive; BAZ2B inh: 44.7µM*

Results for COc1cccc(C2NC(=S)NC3=C2CCc2ccccc23)c1 (configuration not stated) ?
G9a block: 7.94µM*; HP1b chromo inh: -2.8%; JMJD2A Tudor: -11.6%; Sfp inh: 50.1µM*; L3MBTL1 inh: -4.2%; BAZ2B inh: -5.6%

What do the screens show for `NC(=O)C(=O)NN=C1C2CC3CC(C2)CC1C3`?
G9a block: 44.7µM*; HP1b chromo inh: 1.1%; JMJD2A Tudor: inconclusive; Sfp inh: 12.4%; L3MBTL1 inh: -1.7%; BAZ2B inh: -35.1%

Results for CCOC(=O)c1c(-c2ccco2)csc1NC(=O)CSc1nnc(N)s1 ?
G9a block: 39.8µM*; HP1b chromo inh: 6.0%; JMJD2A Tudor: -35.6%; Sfp inh: 25.1µM*; L3MBTL1 inh: -21.3%; BAZ2B inh: inconclusive

How did Cn1cc(S(=O)(=O)N2CCCCCC2)cc1C(=O)Nc1ccc(Cl)c(C(F)(F)F)c1 do in these assays?
G9a block: 3.4%[59 µM]; HP1b chromo inh: 30.9%[57 µM]; JMJD2A Tudor: 4.5%; BAZ2B inh: inconclusive

Results for CCN(C(=O)C1CCCCC1)c1nnc(-c2cccnc2)s1 ?
G9a block: 50.1µM*; HP1b chromo inh: 51.8%; JMJD2A Tudor: inconclusive; Sfp inh: -5.0%; L3MBTL1 inh: 3.9%; BAZ2B inh: inconclusive

How did COc1cccc(S(=O)(=O)Nc2ccc3sc(C)nc3c2)c1 do in these assays?
G9a block: 22.4µM*; HP1b chromo inh: 25.9%; JMJD2A Tudor: 79.4µM*; Sfp inh: inconclusive; BAZ2B inh: -8.2%

How did COC(=O)[C@@]1(Cc2ccc(F)cc2)[C@H]2c3cc(C(=O)N(C)C)n(Cc4ccc(O)c(OC)c4)c3C[C@H]2CN1C(=O)c1ccccc1 do in these assays?
Sfp inh: 0.2%

What do the screens show for `Cc1cc(C)c(NC(=O)Cn2c(=O)n(CC(=O)NCCc3ccccc3)c(=O)c3ccccc32)c(C)c1`?
G9a block: 5.0%[59 µM]; HP1b chromo inh: 31.1%; JMJD2A Tudor: -14.0%; BAZ2B inh: inconclusive

How did O=C(NNc1ccc(F)cc1F)C1CCC1 do in these assays?
G9a block: 17.8µM*; HP1b chromo inh: 22.6%; JMJD2A Tudor: -6.4%; Sfp inh: 18.7%; L3MBTL1 inh: 10.7%; BAZ2B inh: 1.9%

Results for COc1ccc(NC(=O)CC2NCCNC2=O)c(OC)c1 (configuration not stated) ?
G9a block: 6.6%[59 µM]; HP1b chromo inh: 37.3%; JMJD2A Tudor: -8.6%; BAZ2B inh: -29.3%

How did COc1cc2cc(C(c3nnnn3C3CCCC3)N3CCCCC3)c(=O)[nH]c2cc1OC (configuration not stated) do in these assays?
G9a block: -47.5%[12.7 µM]; HP1b chromo inh: 28.7%; JMJD2A Tudor: -13.5%; Sfp inh: 5.5%; BAZ2B inh: -3.5%

What do the screens show for `Cc1ccc(S(=O)(=O)N2CCN(C(C)CC(=O)O)CC2)cc1` (configuration not stated)?
G9a block: 28.2µM*; HP1b chromo inh: inconclusive; JMJD2A Tudor: 5.62µM*; Sfp inh: inconclusive; L3MBTL1 inh: 3.4%; BAZ2B inh: 50.1µM*
